# Calls of active or inactive are those of the source. Rule for the calls: active = hit-call score of the fitted dose curve at least 0.9, where 1 is the maximum; inactive = score below 0.9.
# Experiment: ATG_Oct_MLP_CIS: Attagene CIS-FACTORIAL HepG2 Assay for human Octamer-Binding Transcription Factor (Oct) (AID 2282993)
# Conditions: HepG2 Attagene cis-factorial Oct reporter, mRNA; actives raise or lower the signal
# Description: ATG_CIS is a cell-based, multiplexed-readout assay that uses HepG2, a human liver cell line, with measurements taken at 24 hours after chemical dosing in a 24-well plate.ATG_Oct_MLP_CIS is one of 52 assay component(s) measured or calculated from the ATG_CIS assay. It is designed to make measurements of mRNA induction, a form of inducible reporter, as detected with fluorescence intensity signals by Reverse transcription polymerase chain reaction (RT-PCR) and Capillary electrophoresis technology.Data from the assay component ATG_Oct_MLP_CIS was analyzed into 1 assay endpoint. This assay endpoint, ATG_Oct_MLP_CIS, was analyzed with bidirectional fitting relative to DMSO as the negative control and baseline of activity. Using a type of inducible reporter, measures of mRNA for gain or loss-of-signal activity can be used to understand the reporter gene at the transcription factor-level as they relate to the gene POU2F1. Furthermore, this assay endpoint can be referred to as a primary readout, because this assay has produced multiple assay endpoints where this one serves a reporter gene function. To generalize the intended target to other relatable targets, this assay endpoint is annotated to the dna binding intended target family, where the subfamily is POU domain protein.
# Human liver HepG2 cells are transiently transfected with multiple reporter transcription units (MRTUs) in 6-well plates using FuGene 6 reagent (Roche; 3 ml FuGene/1 mg DNA). The MRTU constructs are regulated by a cis-regulating element (promoter). […] A major difference between the CIS and TRANS system is that in CIS activities of endogenous TFs are measured, whereas the TRANS assay evaluates changes in activities of exogenous, chimeric NR-Gal4 proteins. […] At the end of 24 hour incubation, total RNA was isolated using TriZol reagent (Invitrogen). The isolated RNA is then reverse-transcribed using oligo(dT) primer and Mo-MLV reverse transcriptase (Invitrogen) with DNAse I (Ambion) treatment for 30 min. The one-tenth of the produced cDNA was amplified by PCR using Taq DNA polymerase (Invitrogen) and two reporter sequence-specific primers. The PCR products were fluorescently labeled by primer extension with 6-arboxyfluorescein (6-FAM) 5'-labeled reporter sequence-specific primer (2 min at 95 C, 20 s at 68 C and 10 min at 72 C) and these products were digested with 5U of HpaI (New England Biolabs) for 2h at 37 C. The fragments were purified using Qiaquick PCR columns (Qiagen), analyzed on an ABI 3130xL genetic analyzer (Applied Biosystems) with peak positions identified by using a set of X-rhodamine (ROX)-labeled MapMarker1000 molecular weight standards (BioVentures). The raw capillary electrophoresis data was processed using Attagraph software (Attagene).
Compound,outcome,AC50
CC1(C)[C@H]2CC[C@]1(C)C(=O)C2,inactive,–
O=C1CCCC1,inactive,–
C=CC(C)(C)C,inactive,–
CC(C)c1ccc2c(C(C)C)cc(C(C)C)c(S(=O)(=O)O)c2c1,inactive,–
Nc1ncn([C@@H]2O[C@H](CO)[C@@H](O)[C@H]2O)c(=O)n1,–,8.32 µM (active)
C=CC(=O)OCCOC(=O)C=C,–,26.3 µM (active)
NC(=O)c1ccccc1O,inactive,–
O=S(=O)(O)c1ccccc1C=Cc1ccc(-c2ccc(C=Cc3ccccc3S(=O)(=O)O)cc2)cc1,inactive,–
CCOC(=O)c1ccccc1C(=C1C=C(Br)C(=O)C(Br)=C1)c1cc(Br)c(O)c(Br)c1,–,53.1 µM (active)
COC(=O)c1sccc1S(N)(=O)=O,inactive,–
Cc1cccc(N(C)C(=S)Oc2ccc3ccccc3c2)c1,inactive,–
NNC(=O)c1cccc(C(=O)NN)c1,inactive,–
C(=CC=Nc1ccccc1)C=CNc1ccccc1,inactive,–
Cc1ccc2c(c1)C(=O)c1ccccc1C2=O,inactive,–
O=C1CCCN1CCO,inactive,–
CC(C)=CCCC(C)C=O (stereo not given),inactive,–
CC(C)=CCC/C(C)=C\C#N,inactive,–
O=S(=O)(O)CC(O)CCl (stereo not given),inactive,–
CCC(C)C=O (stereo not given),inactive,–
CCOc1nc(F)cc2nc(S(=O)(=O)Nc3c(Cl)cccc3C(=O)OC)nn12,inactive,–

Compound,outcome,AC50
CCCCCCCCO[C@@H]1O[C@H](CO)[C@@H](O)[C@H](O)[C@H]1O,inactive,–
C=C1C2CCC(C2)C1(C)C (stereo not given),inactive,–
O=[N+]([O-])C1(Br)COCOC1,inactive,–
CC(C)CCCCCOC(=O)CCS,inactive,–
CCCCCCCC/C=C\CCCCCCCC(=O)OCCO,inactive,–
Cc1cc(C)c(C)c(O)c1,inactive,–
O=c1[nH]nc(-c2ccc([N+](=O)[O-])o2)o1,inactive,–
CCCCC/C=C\CCC=O,inactive,–
CCCCCCCC/C=C\CCCCCCCC(=O)O,inactive,–
Cc1cc(O)c(Cl)c(C)c1Cl,inactive,–
CC=C1CC2C=CC1C2 (stereo not given),inactive,–
N#CCc1ccc(Cl)cc1Cl,inactive,–
OC1CCCC1,inactive,–
CC(=O)[C@H]1[C@H](C#N)C[C@H]2[C@@H]3CC=C4C[C@@H](O)CC[C@]4(C)[C@H]3CC[C@@]21C,inactive,–
CO[Si](OC)(OC)c1ccccc1,inactive,–
CCCOC(=O)CCCCC(=O)OCCC,inactive,–
COCCCOCCCOC,inactive,–
CC(=O)OCc1ccco1,inactive,–
O=c1n(CCO)c(=O)n(CCO)c(=O)n1CCO,inactive,–
O=[N+]([O-])c1ccc(CO)cc1,inactive,–

# From PubChem BioAssay (EPA / NIEHS)
